According to PubChem BioAssay AID1159580 (chemical genetic matrix, 2015):
Out of some 5,500 compounds screened, about 2,000 (36%) were called active. About 18% were inconclusive and are not listed. No stated cut-off is given here; in the data, active means normalized growth mostly below about 0.91 (no sharp cut-off); inconclusive means no clear call, values can overlap the other calls; inactive means mostly above about 0.92. The list shows a part of the results.

Test: chemical genetic growth profiling, strain panel (AID 1159580);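 further: tested at 20 µM; growth read once vehicle control cultures reached saturation at 30 °C; 1 = growth at the plate median or of vehicle wells; lower values mean less growth of the strain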
Conditions: growth OD

Measured: normalized growth

O=C(O)c1ccccc1OP(=O)(O)O
inactive: S. cerevisiae deletion strains, locus YJR066W, strain TOR1, active compounds read low 0.875 | S. cerevisiae deletion strains, locus YKL009W, strain mrt4, active compounds read low 0.997 | S. cerevisiae deletion strains, locus YKL068W, active compounds read low 0.988 | S. cerevisiae deletion strains, locus YKL085W, strain MDH1 (second series), active compounds read low 0.986 | S. cerevisiae deletion strains, locus YKL085W, strain MDH1, active compounds read low 0.986 | S. cerevisiae deletion strains, locus YKL160W, strain elf1, active compounds read low 0.981 | S. cerevisiae deletion strains, locus YKL190W, strain CNB1, active compounds read low 1 | S. cerevisiae deletion strains, locus YKR001C, strain vps1, active compounds read low 0.984 | S. cerevisiae deletion strains, locus YKR026C, strain gcn3, active compounds read low 1.01 | S. cerevisiae deletion strains, locus YKR091W, strain srl3, active compounds read low 1 | S. cerevisiae deletion strains, locus YLL001W, strain dnm1, active compounds read low 1.03 | S. cerevisiae deletion strains, locus YLL026W, active compounds read low 1 | S. cerevisiae deletion strains, locus YLL041C, strain sdh2, active compounds read low 0.992 | S. cerevisiae deletion strains, locus YLR027C, strain aat2, active compounds read low 1 | S. cerevisiae deletion strains, locus YLR039C, strain RIC1, active compounds read low 1.01 | S. cerevisiae deletion strains, locus YLR058C, strain SHM2, active compounds read low 1.02 | S. cerevisiae deletion strains, locus YLR102C, strain apc9, active compounds read low 0.992 | S. cerevisiae deletion strains, locus YLR113W, strain HOG1, active compounds read low 0.967 | S. cerevisiae deletion strains, locus YLR221C, strain rsa3, active compounds read low 0.995 | S. cerevisiae deletion strains, locus YLR258W, strain gsy2, active compounds read low 1.02 | S. cerevisiae deletion strains, locus YLR262C, strain YPT6 (second series), active compounds read low 0.995 | S. cerevisiae deletion strains, locus YLR262C, strain YPT6, active compounds read low 1.05 | S. cerevisiae deletion strains, locus YLR268W, strain sec22, active compounds read low 1.01 | S. cerevisiae deletion strains, locus YLR320W, strain mms22, active compounds read low 1.02 | S. cerevisiae deletion strains, locus YLR330W, strain CHS5, active compounds read low 1.01 | S. cerevisiae deletion strains, locus YLR342W, strain FKS1 (second series), active compounds read low 1 | S. cerevisiae deletion strains, locus YLR342W, strain FKS1, active compounds read low 1 | S. cerevisiae deletion strains, locus YLR357W, strain rsc2, active compounds read low 1.03 | S. cerevisiae deletion strains, locus YLR370C, strain arc18, active compounds read low 1.01 | S. cerevisiae deletion strains, locus YLR371W, strain rom2, active compounds read low 0.987 | S. cerevisiae deletion strains, locus YLR384C, strain iki3, active compounds read low 1.01 | S. cerevisiae deletion strains, locus YLR418C, strain cdc73, active compounds read low 0.994 | S. cerevisiae deletion strains, locus YML016C, strain PPZ1, active compounds read low 1.01 | S. cerevisiae deletion strains, locus YML032C, strain rad52, active compounds read low 0.997 | S. cerevisiae deletion strains, locus YML120C, strain ndi1, active compounds read low 1 | S. cerevisiae deletion strains, locus YML124C, strain tub3, active compounds read low 0.996 | S. cerevisiae deletion strains, locus YMR058W, strain fet3, active compounds read low 1.01 | S. cerevisiae deletion strains, locus YMR078C, strain ctf18, active compounds read low 0.988 | S. cerevisiae deletion strains, locus YMR125W, strain sto1, active compounds read low 1.02 | S. cerevisiae deletion strains, locus YMR129W, active compounds read low 1 | S. cerevisiae deletion strains, locus YMR205C, strain PFK2, active compounds read low 1.03 | S. cerevisiae deletion strains, locus YMR223W, strain ubp8, active compounds read low 0.993 | S. cerevisiae deletion strains, locus YMR231W, strain pep5, active compounds read low 1 | S. cerevisiae deletion strains, locus YMR263W, strain SAP30, active compounds read low 1.02 | S. cerevisiae deletion strains, locus YMR307W, strain GAS1, active compounds read low 1 | S. cerevisiae deletion strains, locus YNL067W, strain RPL9B, active compounds read low 1.01 | S. cerevisiae deletion strains, locus YNL071W, strain lat1, active compounds read low 1.01 | S. cerevisiae deletion strains, locus YNL183C, strain NPR1, active compounds read low 0.872 | S. cerevisiae deletion strains, locus YNL209W, strain ssb2, active compounds read low 1 | S. cerevisiae deletion strains, locus YNL233W, strain BNI4, active compounds read low 1.02 | S. cerevisiae deletion strains, locus YNL248C, strain rpa49, active compounds read low 0.971 | S. cerevisiae deletion strains, locus YNL250W, strain rad50, active compounds read low 0.983 | S. cerevisiae deletion strains, locus YNL271C, strain bni1, active compounds read low 0.981 | S. cerevisiae deletion strains, locus YNL298W, strain CLA4, active compounds read low 0.982 | S. cerevisiae deletion strains, locus YNL307C, strain MCK1, active compounds read low 0.986 | S. cerevisiae deletion strains, locus YNL322C, strain KRE1 (second series), active compounds read low 0.983 | S. cerevisiae deletion strains, locus YNR049C, strain mso1, active compounds read low 1 | S. cerevisiae deletion strains, locus YNR052C, strain pop2, active compounds read low 0.999 | S. cerevisiae deletion strains, locus YOL006C, strain TOP1, active compounds read low 1.03 | S. cerevisiae deletion strains, locus YOL012C, strain htz1 0.778 | S. cerevisiae deletion strains, locus YOL147C, strain pex11, active compounds read low 1 | S. cerevisiae deletion strains, locus YOR001W, strain rrp6, active compounds read low 0.976 | S. cerevisiae deletion strains, locus YOR061W, strain CKA2, active compounds read low 1.01 | S. cerevisiae deletion strains, locus YOR069W, strain VPS5, active compounds read low 1.01 | S. cerevisiae deletion strains, locus YOR070C, strain gyp1, active compounds read low 0.998 | S. cerevisiae deletion strains, locus YOR080W, strain dia2, active compounds read low 1.01 | S. cerevisiae deletion strains, locus YOR083W, strain WHI5, active compounds read low 0.969 | S. cerevisiae deletion strains, locus YOR106W, strain vam3, active compounds read low 0.983 | S. cerevisiae deletion strains, locus YOR136W, strain idh2, active compounds read low 0.994 | S. cerevisiae deletion strains, locus YOR144C, strain elg1, active compounds read low 0.991 | S. cerevisiae deletion strains, locus YOR184W, strain ser1, active compounds read low 1 | S. cerevisiae deletion strains, locus YOR231W, strain MKK1, active compounds read low 0.981 | S. cerevisiae deletion strains, locus YOR265W, strain rbl2, active compounds read low 0.997 | S. cerevisiae deletion strains, locus YOR270C, strain vph1, active compounds read low 1.01 | S. cerevisiae deletion strains, locus YOR290C, strain snf2, active compounds read low 0.983 | S. cerevisiae deletion strains, locus YOR316C, strain cot1, active compounds read low 0.99 | S. cerevisiae deletion strains, locus YPL051W, strain arl3, active compounds read low 0.991 | S. cerevisiae deletion strains, locus YPL055C, strain LGE1, active compounds read low 1.03 | S. cerevisiae deletion strains, locus YPL078C, strain atp4, active compounds read low 0.968 | S. cerevisiae deletion strains, locus YPL106C, strain sse1, active compounds read low 1.01 | S. cerevisiae deletion strains, locus YPL240C, strain hsp82, active compounds read low 1 | S. cerevisiae deletion strains, locus YPL241C, strain CIN2, active compounds read low 1.01 | S. cerevisiae deletion strains, locus YPL256C, strain CLN2, active compounds read low 0.948 | S. cerevisiae deletion strains, locus YPR119W, strain clb2, active compounds read low 0.993 | S. cerevisiae deletion strains, locus YPR141C, strain kar3, active compounds read low 0.98 | S. cerevisiae deletion strains, locus YPR163C, strain tif3, active compounds read low 0.989 | S. cerevisiae deletion strains, locus YPR167C, strain met16, active compounds read low 0.986 | S. cerevisiae deletion strains, strain wtn01, active compounds read low 1.02 | S. cerevisiae strains, strain wild type, active compounds read low 1.01
